In PubChem BioAssay (Tox21):
Results filed as inconclusive are left out. Unmarked numbers belong to inactive results. Calls of active or inactive are those of the source. Calls follow the shape of the dose curve; as a rule, active = well fitted inhibition curve with a large enough effect in the repeat runs; inconclusive = weak or mixed curves; inactive = flat fitted curve, though single readings scatter.
% is scaled to controls: 0 for no effect and ±100 for the full control effect; potency is read from the fitted curve at half-maximal effect.

What follows are compounds tested against Voltage-gated inwardly rectifying potassium channel KCNH2 (Homo sapiens) (UniProt Q12809) (assay: Human Ether-a-go-go-Related Gene (hERG) channel small molecule antagonists: fluorescence cell-based qHTS assay (AID 1671200; also: nearly all actives have a fitted effect of over 50% in size;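 as to activity change, negative = inhibition: hERG-expressing U2OS cells given a thallium stimulus after FluxOR II dye loading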)). Details: hERG-U2OS cells, FluxOR thallium flux fluorescence; series mostly up to 76.8 µM; activity change, negative = inhibition: at the top concentration.
Sequence of Voltage-gated inwardly rectifying potassium channel KCNH2 (Homo sapiens) (Q12809 whole entry, looked up): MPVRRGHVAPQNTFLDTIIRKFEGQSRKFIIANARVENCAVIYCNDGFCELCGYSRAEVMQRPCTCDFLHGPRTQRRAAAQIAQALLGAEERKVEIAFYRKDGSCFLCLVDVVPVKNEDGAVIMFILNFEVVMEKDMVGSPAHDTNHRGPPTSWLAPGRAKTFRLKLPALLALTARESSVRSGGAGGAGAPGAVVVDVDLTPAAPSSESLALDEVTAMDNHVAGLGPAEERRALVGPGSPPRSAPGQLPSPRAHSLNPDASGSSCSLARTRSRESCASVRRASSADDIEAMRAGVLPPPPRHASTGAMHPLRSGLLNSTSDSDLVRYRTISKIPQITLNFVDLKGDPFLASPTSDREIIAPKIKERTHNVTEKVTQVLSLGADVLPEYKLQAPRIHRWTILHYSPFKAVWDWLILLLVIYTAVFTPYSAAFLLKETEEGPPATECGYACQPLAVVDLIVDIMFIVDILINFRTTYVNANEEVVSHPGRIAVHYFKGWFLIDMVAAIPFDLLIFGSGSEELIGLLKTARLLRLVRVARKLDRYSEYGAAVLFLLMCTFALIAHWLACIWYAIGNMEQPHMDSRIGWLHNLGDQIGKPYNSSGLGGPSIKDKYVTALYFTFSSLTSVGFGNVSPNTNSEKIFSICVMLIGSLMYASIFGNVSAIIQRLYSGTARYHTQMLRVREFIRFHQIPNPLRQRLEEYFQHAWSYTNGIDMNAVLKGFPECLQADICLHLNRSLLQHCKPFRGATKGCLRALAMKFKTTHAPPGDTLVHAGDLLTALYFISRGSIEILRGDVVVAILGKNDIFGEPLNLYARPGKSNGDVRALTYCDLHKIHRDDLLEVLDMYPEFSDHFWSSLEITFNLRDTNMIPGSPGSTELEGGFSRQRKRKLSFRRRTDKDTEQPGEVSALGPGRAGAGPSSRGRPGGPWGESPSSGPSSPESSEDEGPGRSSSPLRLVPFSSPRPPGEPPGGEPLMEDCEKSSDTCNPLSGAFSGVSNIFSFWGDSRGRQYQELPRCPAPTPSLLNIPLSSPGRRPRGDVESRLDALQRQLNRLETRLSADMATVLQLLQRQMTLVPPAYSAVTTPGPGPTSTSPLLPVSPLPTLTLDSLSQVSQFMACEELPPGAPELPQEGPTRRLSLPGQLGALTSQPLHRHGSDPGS
Summary of the method: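 Channel function was assessed by thallium flux. Cells seeded the previous day and kept at 37 C took up FluxOR II dye over 1 h in the dark at room temperature, then sat another 10 min before stimulation.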
In the case of `NC(N)=NS(=O)(=O)c1ccc(N)cc1`, the “activity change, negative = inhibition” value is reported as 3.5% [at 35.3 µM].
In the case of `CO[Si](OC)(OC)OC`, the “activity change, negative = inhibition” value is reported as -0.301%.
For `OCCN1C[C@H](O)[C@@H](O)[C@H](O)[C@H]1CO`, the “activity change, negative = inhibition” value was 4.02% [at 35.3 µM].
With `COc1cc(C)cc(O)c1` the “activity change, negative = inhibition” value was 0.592%.
With `C=CC(=O)OCCCCCC` the “activity change, negative = inhibition” value was 2.46%.
For `CC(C)(O)Cc1ccccc1`, the “activity change, negative = inhibition” value was -6.34%.
For `C=CCOCC(O)CS(=O)(=O)O` (stereo not given), the “activity change, negative = inhibition” value was -0.616%.
`OC[C@H]1O[C@@H]2O[C@H]3[C@H](O)[C@@H](O)[C@@H](O[C@H]4[C@H](O)[C@@H](O)[C@@H](O[C@H]5[C@H](O)[C@@H](O)[C@@H](O[C@H]6[C@H](O)[C@@H](O)[C@@H](O[C@H]7[C@H](O)[C@@H](O)[C@@H](O[C@H]8[C@H](O)[C@@H](O)[C@@H](O[C@H]9[C@H](O)[C@@H](O)[C@@H](O[C@H]1[C@H](O)[C@H]2O)O[C@@H]9CO)O[C@@H]8CO)O[C@@H]7CO)O[C@@H]6CO)O[C@@H]5CO)O[C@@H]4CO)O[C@@H]3CO` was tested, and the “activity change, negative = inhibition” value was 0.899% [at 35.3 µM].
`CCCCC=O` was tested, and the “activity change, negative = inhibition” value was -0.851%.
In the case of `CCCCCC[C@@H](CCC)C(=O)O`, the “activity change, negative = inhibition” value is reported as -1.67% [at 35.3 µM].
For `CC(=O)c1ccc(C)cc1`, the “activity change, negative = inhibition” value was 4.41%.
`NC(=O)CCCCC1CCSS1` (stereo not given) was tested, and the “activity change, negative = inhibition” value was 0.385% [at 35.3 µM].
For `Cc1ccc(N)cc1[N+](=O)[O-]`, the “activity change, negative = inhibition” value was -0.283%.
`CCCCNc1ccccc1` was tested, and the “activity change, negative = inhibition” value was 1.24%.
In the case of `CC(=O)NC(Cc1ccccc1)C(=O)O` (stereo not given), the “activity change, negative = inhibition” value is reported as 4.13% [at 35.3 µM].
In the case of `C=C(C)[C@@H]1CCC2=CC(=O)C[C@@H](C)[C@]2(C)C1`, the “activity change, negative = inhibition” value is reported as -0.474%.
`CNC(=O)c1c(I)c(NC(=O)CCCCC(=O)Nc2c(I)c(C(=O)O)c(I)c(C(=O)NC)c2I)c(I)c(C(=O)O)c1I` was tested, and the “activity change, negative = inhibition” value was -4.33% [at 35.3 µM].
`COC(=O)CCCC(=O)O` was tested, and the “activity change, negative = inhibition” value was -3.71%.
With `Oc1ccc2c(c1)OC[C@@H](N1CCC(O)(c3ccc(F)cc3)CC1)[C@H]2O` the “activity change, negative = inhibition” value was -11.3% [at 35.3 µM].
With `OCc1ccccn1` the “activity change, negative = inhibition” value was 1.52% [at 35.3 µM].
In the case of `CCCCCCOC(=O)CC(CC(=O)OCCCCCC)(OC(=O)CCC)C(=O)OCCCCCC`, the “activity change, negative = inhibition” value is reported as 0.0205%.
`CN(C)N=Nc1ccccc1` was tested, and the “activity change, negative = inhibition” value was 1.04%.
For `C=C(C)C(=O)OCCCCCCCCCCCCCCCCCC`, the activity change, negative = inhibition was -0.193% [at 15.8 µM].
For `COc1ccc(NC(C)=O)cc1`, the “activity change, negative = inhibition” value was 2.53%.
For `OCCCCCCO`, the “activity change, negative = inhibition” value was -0.975%.
With `c1cc(CN2CCCCC2)cc(OCCCNc2nc3ccccc3s2)c1` the Potency was 8.49 µM (active).
With `CC(C)CCCCCCN` the “activity change, negative = inhibition” value was -4.95%.
With `CCN(CC)C(=O)c1ccc(O)c(OC)c1` the “activity change, negative = inhibition” value was 3.03% [at 35.3 µM].
`CCCCOCC(C)OCC(C)O` (stereo not given) was tested, and the “activity change, negative = inhibition” value was 8.83%.
In the case of `CC(C)c1ccc2oc3nc(N)c(C(=O)O)cc3c(=O)c2c1`, the “activity change, negative = inhibition” value is reported as 2.8% [at 35.3 µM].
`CC(C)[C@H](N)C(=O)OCCOCn1cnc2c(=O)[nH]c(N)nc21` was tested, and the “activity change, negative = inhibition” value was 0.315% [at 35.3 µM].
With `COC(=O)C1=C(C)NC(C)=C(C(=O)OCC(C)=O)C1c1ccccc1[N+](=O)[O-]` (stereo not given) the “activity change, negative = inhibition” value was 6.38% [at 35.3 µM].
`CC(C)[N+](C)(C)CC(O)COc1cccc2ccccc12` (stereo not given) was tested, and the “activity change, negative = inhibition” value was 2.34% [at 35.3 µM].
With `CCCCc1ccc(N)cc1` the “activity change, negative = inhibition” value was -0.167%.
`CCOC(=O)Cn1c(=O)sc2cccc(Cl)c21` was tested, and the “activity change, negative = inhibition” value was -8.08%.
